Results taken from article PMC9838217, “Structure of SALL4 zinc finger domain reveals link between AT-rich DNA binding and Okihiro syndrome”.
Positions count from the first letter of the chain named.

What follows are sequences tested against T1, SALL4 ZFC4 WT (HT-SELEX) (Mus musculus, UniProt Q8BX22 870-940) (assay: HT-SELEX; high values mean tight binding). Conditions: protein: recombinant; vector His6-GST; dsDNA, one strand shown.
T1 sequence: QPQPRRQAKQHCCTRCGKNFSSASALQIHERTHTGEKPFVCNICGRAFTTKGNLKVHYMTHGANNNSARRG
Procedure, shortened: (§1)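 Residues 870–940 of mouse SALL4, forming zinc finger cluster 4, were expressed recombinantly, purified, and 1 µg was incubated with library DNA (1.5 µg first cycle, 200 ng later) in 100 µl of 10 mM Tris–HCl pH 7.5, 50 mM NaCl, poly(dI-dC) and DTT for 10 min at room temperature. Washed Ni2+ bead-captured complexes were PCR-amplified and reselected for up to 6 cycles in triplicate, and the products were sequenced on MiSeq and scanned for 6-mers. Binding signal is the fold change in each canonical k-mer's read fraction compared with the initial random library.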
With ATCCTC the binding signal was 0.944 ± 0.0401 fold-change vs cycle 0. TCCACA was tested, and the binding signal was 0.698 ± 0.0439 fold-change vs cycle 0. Work on CACCGA yielded a binding signal of 0.338 ± 0.00929 fold-change vs cycle 0. ACTCGG was tested, and the binding signal was 0.394 ± 0.0337 fold-change vs cycle 0. TACAGA was tested, and the binding signal was 1.3 ± 0.0338 fold-change vs cycle 0. Sequence ACGTCA has a binding signal of 0.686 ± 0.00954 fold-change vs cycle 0. With CACTGA the binding signal was 0.799 ± 0.0339 fold-change vs cycle 0. In the case of ACCCGT, the binding signal is reported as 0.418 ± 0.0141 fold-change vs cycle 0. ACATCA showed a binding signal of 1.32 ± 0.0619 fold-change vs cycle 0. AAAAGG gave a binding signal of 1.08 ± 0.0719 fold-change vs cycle 0. AGAACA gave a binding signal of 1.26 ± 0.0155 fold-change vs cycle 0. With CATTGG the binding signal was 0.754 ± 0.0443 fold-change vs cycle 0. AGATGG gave a binding signal of 0.853 ± 0.0339 fold-change vs cycle 0. CATATC was tested, and the binding signal was 1.68 ± 0.148 fold-change vs cycle 0. With TTGCAA the binding signal was 1.13 ± 0.0202 fold-change vs cycle 0. CTGATA showed a binding signal of 1.39 ± 0.0802 fold-change vs cycle 0. In the case of CCAATC, the binding signal is reported as 0.76 ± 0.0281 fold-change vs cycle 0. CAGTCG gave a binding signal of 0.32 ± 0.0306 fold-change vs cycle 0. ACATGG showed a binding signal of 0.798 ± 0.0238 fold-change vs cycle 0. TACGAA showed a binding signal of 1.17 ± 0.0583 fold-change vs cycle 0. Work on CACTCA yielded a binding signal of 0.83 ± 0.0249 fold-change vs cycle 0. With ACTGAA the binding signal was 1.38 ± 0.0494 fold-change vs cycle 0. CTTCCA gave a binding signal of 0.834 ± 0.0174 fold-change vs cycle 0. AATTTA showed a binding signal of 2.91 ± 0.251 fold-change vs cycle 0. CTCAAC showed a binding signal of 0.775 ± 0.0132 fold-change vs cycle 0. For ACTGTG, the binding signal was 0.743 ± 0.0431 fold-change vs cycle 0. With ATTTTC the binding signal was 1.99 ± 0.115 fold-change vs cycle 0. With GTAATA the binding signal was 2.33 ± 0.177 fold-change vs cycle 0. ATGTCA showed a binding signal of 1.23 ± 0.0617 fold-change vs cycle 0. For CAGTAC, the binding signal was 0.772 ± 0.0398 fold-change vs cycle 0. With CATCTA the binding signal was 1.33 ± 0.0229 fold-change vs cycle 0. In the case of CATTCA, the binding signal is reported as 1.32 ± 0.0575 fold-change vs cycle 0. Sequence CAAAGG has a binding signal of 0.765 ± 0.046 fold-change vs cycle 0. For CATGTA, the binding signal was 1.28 ± 0.0897 fold-change vs cycle 0. ACATTC was tested, and the binding signal was 1.29 ± 0.0367 fold-change vs cycle 0. Sequence CTTGAC has a binding signal of 0.777 ± 0.0347 fold-change vs cycle 0. AGTTCA gave a binding signal of 1.42 ± 0.0499 fold-change vs cycle 0. AACAAG was tested, and the binding signal was 1.28 ± 0.0479 fold-change vs cycle 0. GAACAC was tested, and the binding signal was 0.766 ± 0.0374 fold-change vs cycle 0. For CTGTGA, the binding signal was 0.75 ± 0.0215 fold-change vs cycle 0.

What follows are sequences tested against T2, SALL4 ZFC4 R900W (HT-SELEX) (Mus musculus, UniProt Q8BX22 870-940, R900W) (assay: HT-SELEX; high values mean tight binding). Conditions: protein: recombinant; vector His6-GST; dsDNA, one strand shown.
T2 sequence: T1 sequence with R31W
Procedure, shortened: as §1
ATCCTC showed a binding signal of 1.06 ± 0.0699 fold-change vs cycle 0. TCCACA showed a binding signal of 0.806 ± 0.0256 fold-change vs cycle 0. CACCGA gave a binding signal of 0.392 ± 0.0114 fold-change vs cycle 0. Work on ACTCGG yielded a binding signal of 0.467 ± 0.0183 fold-change vs cycle 0. With TACAGA the binding signal was 1.38 ± 0.0448 fold-change vs cycle 0. With ACGTCA the binding signal was 0.776 ± 0.0221 fold-change vs cycle 0. For CACTGA, the binding signal was 0.912 ± 0.0516 fold-change vs cycle 0. With ACCCGT the binding signal was 0.5 ± 0.0199 fold-change vs cycle 0. For ACATCA, the binding signal was 1.42 ± 0.0539 fold-change vs cycle 0. AAAAGG gave a binding signal of 1.25 ± 0.064 fold-change vs cycle 0. AGAACA showed a binding signal of 1.39 ± 0.0297 fold-change vs cycle 0. CATTGG was tested, and the binding signal was 0.867 ± 0.0514 fold-change vs cycle 0. AGATGG showed a binding signal of 0.933 ± 0.00507 fold-change vs cycle 0. Sequence CATATC has a binding signal of 1.44 ± 0.0706 fold-change vs cycle 0. TTGCAA showed a binding signal of 1.09 ± 0.0477 fold-change vs cycle 0. For CTGATA, the binding signal was 1.44 ± 0.0817 fold-change vs cycle 0. CCAATC gave a binding signal of 0.854 ± 0.0448 fold-change vs cycle 0. CAGTCG was tested, and the binding signal was 0.389 ± 0.0206 fold-change vs cycle 0. Sequence ACATGG has a binding signal of 0.918 ± 0.032 fold-change vs cycle 0. With TACGAA the binding signal was 1.27 ± 0.067 fold-change vs cycle 0. Sequence CACTCA has a binding signal of 0.928 ± 0.0236 fold-change vs cycle 0. ACTGAA showed a binding signal of 1.5 ± 0.11 fold-change vs cycle 0. In the case of CTTCCA, the binding signal is reported as 0.975 ± 0.0211 fold-change vs cycle 0. In the case of AATTTA, the binding signal is reported as 2.35 ± 0.145 fold-change vs cycle 0. With CTCAAC the binding signal was 0.9089 ± 0.00888 fold-change vs cycle 0. Work on ACTGTG yielded a binding signal of 0.842 ± 0.0558 fold-change vs cycle 0. Sequence ATTTTC has a binding signal of 1.68 ± 0.0202 fold-change vs cycle 0. With GTAATA the binding signal was 2.09 ± 0.144 fold-change vs cycle 0. ATGTCA was tested, and the binding signal was 1.34 ± 0.0399 fold-change vs cycle 0. For CAGTAC, the binding signal was 0.92 ± 0.0398 fold-change vs cycle 0. CATCTA gave a binding signal of 1.41 ± 0.0368 fold-change vs cycle 0. CATTCA was tested, and the binding signal was 1.48 ± 0.0487 fold-change vs cycle 0. With CAAAGG the binding signal was 0.898 ± 0.0341 fold-change vs cycle 0. Sequence CATGTA has a binding signal of 1.37 ± 0.0595 fold-change vs cycle 0. In the case of ACATTC, the binding signal is reported as 1.44 ± 0.0794 fold-change vs cycle 0. Sequence CTTGAC has a binding signal of 0.934 ± 0.0128 fold-change vs cycle 0. AGTTCA was tested, and the binding signal was 1.55 ± 0.0608 fold-change vs cycle 0. AACAAG was tested, and the binding signal was 1.5 ± 0.0772 fold-change vs cycle 0. For GAACAC, the binding signal was 0.901 ± 0.0255 fold-change vs cycle 0. Sequence CTGTGA has a binding signal of 0.869 ± 0.0352 fold-change vs cycle 0.

The sequences below were run against T3, SALL4 ZFC4 G921D (HT-SELEX) (Mus musculus, UniProt Q8BX22 870-940, G921D) (assay: HT-SELEX; high values mean tight binding). Conditions: protein: recombinant; vector His6-GST; dsDNA, one strand shown.
T3 sequence: T1 sequence with G52D
Procedure, shortened: as §1
For ATCCTC, the binding signal was 1.09 ± 0.0423 fold-change vs cycle 0. TCCACA showed a binding signal of 0.842 ± 0.0543 fold-change vs cycle 0. CACCGA showed a binding signal of 0.523 ± 0.056 fold-change vs cycle 0. With ACTCGG the binding signal was 0.588 ± 0.0373 fold-change vs cycle 0. TACAGA gave a binding signal of 1.33 ± 0.0789 fold-change vs cycle 0. Sequence ACGTCA has a binding signal of 0.847 ± 0.0153 fold-change vs cycle 0. CACTGA was tested, and the binding signal was 0.949 ± 0.00436 fold-change vs cycle 0. With ACCCGT the binding signal was 0.577 ± 0.0315 fold-change vs cycle 0. With ACATCA the binding signal was 1.37 ± 0.0921 fold-change vs cycle 0. For AAAAGG, the binding signal was 1.18 ± 0.0579 fold-change vs cycle 0. In the case of AGAACA, the binding signal is reported as 1.34 ± 0.0563 fold-change vs cycle 0. With CATTGG the binding signal was 0.924 ± 0.0186 fold-change vs cycle 0. In the case of AGATGG, the binding signal is reported as 0.962 ± 0.0157 fold-change vs cycle 0. CATATC showed a binding signal of 1.39 ± 0.0818 fold-change vs cycle 0. TTGCAA showed a binding signal of 1.146 ± 0.00914 fold-change vs cycle 0. CTGATA was tested, and the binding signal was 1.36 ± 0.068 fold-change vs cycle 0. CCAATC showed a binding signal of 0.933 ± 0.0316 fold-change vs cycle 0. With CAGTCG the binding signal was 0.497 ± 0.0334 fold-change vs cycle 0. ACATGG showed a binding signal of 0.959 ± 0.0218 fold-change vs cycle 0. With TACGAA the binding signal was 1.22 ± 0.0855 fold-change vs cycle 0. CACTCA was tested, and the binding signal was 0.995 ± 0.0233 fold-change vs cycle 0. Sequence ACTGAA has a binding signal of 1.39 ± 0.103 fold-change vs cycle 0. For CTTCCA, the binding signal was 1.02 ± 0.0304 fold-change vs cycle 0. AATTTA gave a binding signal of 2.04 ± 0.225 fold-change vs cycle 0. Sequence CTCAAC has a binding signal of 0.928 ± 0.0107 fold-change vs cycle 0. ACTGTG showed a binding signal of 0.876 ± 0.035 fold-change vs cycle 0. For ATTTTC, the binding signal was 1.56 ± 0.0749 fold-change vs cycle 0. Sequence GTAATA has a binding signal of 1.81 ± 0.189 fold-change vs cycle 0. Sequence ATGTCA has a binding signal of 1.32 ± 0.0617 fold-change vs cycle 0. In the case of CAGTAC, the binding signal is reported as 0.957 ± 0.0386 fold-change vs cycle 0. CATCTA gave a binding signal of 1.38 ± 0.068 fold-change vs cycle 0. Sequence CATTCA has a binding signal of 1.41 ± 0.0654 fold-change vs cycle 0. For CAAAGG, the binding signal was 0.935 ± 0.0222 fold-change vs cycle 0. In the case of CATGTA, the binding signal is reported as 1.35 ± 0.123 fold-change vs cycle 0. In the case of ACATTC, the binding signal is reported as 1.37 ± 0.0959 fold-change vs cycle 0. Work on CTTGAC yielded a binding signal of 0.981 ± 0.0363 fold-change vs cycle 0. Sequence AGTTCA has a binding signal of 1.44 ± 0.0878 fold-change vs cycle 0. In the case of AACAAG, the binding signal is reported as 1.39 ± 0.0671 fold-change vs cycle 0. GAACAC was tested, and the binding signal was 0.932 ± 0.0461 fold-change vs cycle 0. CTGTGA showed a binding signal of 0.91 ± 0.0154 fold-change vs cycle 0.
